Values joined by “and” are separate entries in the source; they are usually repeats but may differ in a detail not shown here. Identical values can stand only once. Records with an inconclusive call do not appear. Where a call stands in place of a potency, no number is given. Where a structure was tested more than once in an assay, its records may differ in their call. Active and inactive are the calls of the source. Unless noted, calls come from the whole dose curve; as a rule, active = well fitted cell-killing curve with a large enough effect in the repeat runs; inconclusive = weak or mixed curves; inactive = no such curve, though single readings can be large or run the other way.

Sequence of Peroxisome proliferator-activated receptor delta (Homo sapiens) (Q03181 whole entry, looked up): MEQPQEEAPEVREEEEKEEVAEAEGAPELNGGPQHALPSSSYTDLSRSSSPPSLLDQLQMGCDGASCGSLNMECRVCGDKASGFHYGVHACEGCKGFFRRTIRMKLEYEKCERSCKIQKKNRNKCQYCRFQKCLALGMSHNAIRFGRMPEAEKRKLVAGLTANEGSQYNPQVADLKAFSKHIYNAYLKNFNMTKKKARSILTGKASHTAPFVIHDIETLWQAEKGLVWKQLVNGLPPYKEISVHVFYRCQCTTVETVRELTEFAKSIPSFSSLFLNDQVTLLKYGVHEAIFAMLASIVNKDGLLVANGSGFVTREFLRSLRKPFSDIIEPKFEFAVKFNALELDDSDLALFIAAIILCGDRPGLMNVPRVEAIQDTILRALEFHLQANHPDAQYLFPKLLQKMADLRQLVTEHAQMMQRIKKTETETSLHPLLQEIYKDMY

One experiment concerns the target Peroxisome proliferator-activated receptor delta (Homo sapiens) (UniProt Q03181). Briefly: qHTS assay to identify small molecule agonists of the peroxisome proliferator-activated receptor delta (PPARd) signaling pathway (AID 743212; calls by dose curve). Particulars: HEK293H PPARd-UAS-bla, beta-lactamase FRET ratio, 17 h; series mostly up to 62.6 µM; activation: at the top concentration. The method, boiled down: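 Cells expressing a UAS-driven beta-lactamase reporter (PPARd-bla HEK293H) were given test compounds after a 5 h settle and kept at 37 C. Reporter activity was then measured as FRET fluorescence using LiveBLAzer B/G substrate.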
For orientation: In qHTS, concentration-response curves come from the screen itself.
With `CC(C)(C)NC(=O)[C@H]1CC[C@H]2[C@@H]3CC[C@H]4NC(=O)C=C[C@]4(C)[C@H]3CC[C@]12C`, the outcome was inactive.
Consider `O=c1oc(=O)c2cc3c(=O)oc(=O)c3cc12`, for which the outcome was inactive.
The same measure, in the same setting: next, `CN1C(C(=O)Nc2ccccn2)=C(O)c2ccccc2S1(=O)=O`: “inactive”; `OCCO`: “inactive”.
Same read-out and setting: as for `CC(CCC(=O)O)(c1ccc(O)cc1)c1ccc(O)cc1`, the entry is “inactive”.
As to `COc1ccc(OC)c(C(O)CNC(=O)CN)c1` (stereo not given), the result was inactive.
On the same count and under the same terms, as for `O=[N+]([O-])c1ccc2c(c1)Cc1ccccc1-2`, the entry is “inactive”; as for `CC1=CCC(C(C)(C)O)CC1` (stereo not given), “inactive”; as for `CC(C)Oc1ccc2c(=O)c(-c3ccccc3)coc2c1`, “inactive”.
Consider `O=C1c2cccc(O)c2C(=O)c2c(O)cccc21`, for which the outcome was inactive.
Still for that read-out and setting: as for `Cc1c(OCC(F)(F)F)ccnc1CS(=O)c1nc2ccccc2[nH]1` (stereo not given), the entry is “inactive”; as for `C[Si](C)(C)O[Si](C)(C)C`, “inactive”.
In the case of `CC(=O)O[C@]1(C(C)=O)CC[C@H]2[C@@H]3C=C(Cl)C4=CC(=O)[C@@H]5C[C@@H]5[C@]4(C)[C@H]3CC[C@@]21C`, the “activation” value is -7.08% (inactive).
For the compound `c1cc(-c2ccncc2)ccn1`, the outcome was inactive.
As for `CC(C)=CCCC(C)CCO` (stereo not given), the outcome was inactive.
Turning to `CCCC(=O)O`, the result was inactive.
On the same count and under the same terms, as for `CCCCC(CC)COC(=O)c1ccc(N(C)C)cc1` (stereo not given), the entry is “inactive”; as for `CC(=O)c1ccccn1`, “inactive”.
In the case of `CC(C)OC=O`, the “activation” value was 4.01% (inactive).
Regarding `COc1ccccc1/C=C/C=O`, the outcome was inactive.
Consider `O=CCCCC=O`, for which the result was inactive.
Same read-out and setting: as for `CCOCCOCCO`, the entry is “inactive”.
As for `Nc1ccccc1N`, the “activation” value is -0.0162% [at 81.1 µM] (inactive).
Take `COc1ccc(C(=O)CC(=O)c2ccc(C(C)(C)C)cc2)cc1`: the outcome was inactive.
For `C[C@]12CC[C@H]3[C@@H](CCC4=CC(=O)CC[C@@]43C)[C@@H]1CC[C@@H]2C(=O)CO`, the “activation” value was -4.61% (inactive).
On the same count and under the same terms, next, `CNCCCC12CCC(c3ccccc31)c1ccccc12`: -3.72% (inactive).
In the case of `Cc1ncc[nH]1`, the result was inactive.
`Brc1cc(Oc2cc(Br)c(Br)c(Br)c2Br)c(Br)c(Br)c1Br`: the “activation” value was -1.47% (inactive).

System in another experiment: not listed separately
Briefly: qHTS assay to identify small molecule antagonists of the peroxisome proliferator-activated receptor delta (PPARd) signaling pathway - cell viability counter screen (AID 743213). Note: nearly all actives have a fitted effect of over 50% in size. Note: potency is the fitted concentration of half-maximal effect. Particulars: PPARd-bla HEK293H viability, CellTiter-Glo luminescence, 17 h; series mostly up to 62 µM; viability change, negative = cytotoxic: at the top concentration. Put shortly: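 Same-well viability: cells pre-incubated 5 h, dosed with compound plus 300 nM L165041, kept 17 h at 37 C, FRET substrate 2 h RT, then CellTiter-Glo 30 min RT and luminescence.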
Take `CCCCOCCOCCO`: the Potency entry was “inactive”.
On to `CC(C)(C)NC(=O)[C@H]1CC[C@H]2[C@@H]3CC[C@H]4NC(=O)C=C[C@]4(C)[C@H]3CC[C@]12C`, for which the Potency entry was “inactive”.
With `O=c1oc(=O)c2cc3c(=O)oc(=O)c3cc12`, the Potency entry is “inactive”.
In the case of `CN1C(C(=O)Nc2ccccn2)=C(O)c2ccccc2S1(=O)=O`, the Potency result is “inactive”.
Regarding `OCCO`, the Potency result was “inactive”.
On the same count and under the same terms, next, `CC(CCC(=O)O)(c1ccc(O)cc1)c1ccc(O)cc1`: “inactive”; `COc1ccc(OC)c(C(O)CNC(=O)CN)c1` (stereo not given): “inactive”; `CCCc1c(OCCCCc2nn[nH]n2)ccc(C(C)=O)c1O`: “inactive”.
On the same count and under the same terms, as for `O=[N+]([O-])c1ccc2c(c1)Cc1ccccc1-2`, the entry is “inactive”; as for `CC1=CCC(C(C)(C)O)CC1` (stereo not given), “inactive”.
In the case of `CC(C)Oc1ccc2c(=O)c(-c3ccccc3)coc2c1`, the “viability change, negative = cytotoxic” value is 22.3% (inactive).
Same read-out and setting: next, `CC(C)=CCC/C(C)=C\CO`: -7.19% (inactive).
Take `Cc1c(OCC(F)(F)F)ccnc1CS(=O)c1nc2ccccc2[nH]1` (stereo not given): the Potency entry is “inactive”.
For the compound `C[Si](C)(C)O[Si](C)(C)C`, the Potency result is “inactive”.
With `CC(=O)O[C@]1(C(C)=O)CC[C@H]2[C@@H]3C=C(Cl)C4=CC(=O)[C@@H]5C[C@@H]5[C@]4(C)[C@H]3CC[C@@]21C`, the Potency entry is “inactive”.
Still for that read-out and setting: next, `O=CCc1ccccc1`: “inactive”.
`c1ccc2sc(SSN3CCOCC3)nc2c1`: the “viability change, negative = cytotoxic” value is -26% (inactive).
For the compound `c1cc(-c2ccncc2)ccn1`, the Potency entry is “inactive”.
Take `CC(C)=CCCC(C)CCO` (stereo not given): the Potency entry was “inactive”.
With `CCCC(=O)O`, the Potency entry is “inactive”.
Consider `c1ccc2cc(Nc3ccc(Nc4ccc5ccccc5c4)cc3)ccc2c1`, for which the “viability change, negative = cytotoxic” value is -9.51% (inactive).
As for `CCCCC(CC)COC(=O)c1ccc(N(C)C)cc1` (stereo not given), the Potency entry is “inactive”.
Regarding `CC(=O)c1ccccn1`, the “viability change, negative = cytotoxic” value is 1.14% (inactive).
Consider `CCCCCCCCCCCO`, for which the Potency entry was “inactive”.
On to `CC(C)OC=O`, for which the “viability change, negative = cytotoxic” value was 0.0131% (inactive).
As for `COc1ccccc1/C=C/C=O`, the Potency entry is “inactive”.
Consider `C#C[C@]1(O)CC[C@H]2[C@@H]3CCC4=Cc5oncc5C[C@]4(C)[C@H]3CC[C@@]21C`, for which the “viability change, negative = cytotoxic” value was 1.44% (inactive).
The same measure, in the same setting: next, `O=C(O)c1ccccc1Nc1cccc(C(F)(F)F)c1`: 0.0326% (inactive).
For the compound `O=CCCCC=O`, the Potency result is “inactive”.
Consider `O=C(c1ccccc1)c1ccccc1O`, for which the Potency result was “inactive”.
On to `CCOCCOCCO`, for which the Potency entry is “inactive”.
As for `Nc1ccccc1N`, the Potency entry was “inactive”.
On to `COc1ccc(C(=O)CC(=O)c2ccc(C(C)(C)C)cc2)cc1`, for which the “viability change, negative = cytotoxic” value is 16.1% (inactive).
As to `C[C@]12CC[C@H]3[C@@H](CCC4=CC(=O)CC[C@@]43C)[C@@H]1CC[C@@H]2C(=O)CO`, the Potency entry was “inactive”.
Regarding `CNCCCC12CCC(c3ccccc31)c1ccccc12`, the Potency is 9.77 µM (active) and 16.8 µM (active).
On the same count and under the same terms, next, `Nc1ccc(S(=O)(=O)Nc2cnc3ccccc3n2)cc1`: “inactive”; `Cc1ncc[nH]1`: “inactive”; `Brc1cc(Oc2cc(Br)c(Br)c(Br)c2Br)c(Br)c(Br)c1Br`: 55.2 µM (active) and inactive.

In the next experiment the target is Peroxisome proliferator-activated receptor delta (Homo sapiens) (UniProt Q03181). Briefly: qHTS assay to identify small molecule antagonists of the peroxisome proliferator-activated receptor delta (PPARd) signaling pathway (AID 743215; active = well fitted inhibition curve with a large enough effect in the signal ratio in the repeat runs, not every such curve was filed as active; the % refers to the signal ratio;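 note: cells stimulated with agonist L165041 at 300 nM final during compound exposure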). Conditions: HEK293H PPARd-UAS-bla, beta-lactamase FRET ratio, antagonist, 17 h; series mostly up to 62 µM; ratio activity, negative = inhibition: at the top concentration. Put shortly:
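Cells: HEK293H with a UAS-driven beta-lactamase reporter responsive to PPARd. Compounds were co-added with L165041 (300 nM, final) and incubated 17 h at 37 C before a 2 h room-temperature FRET substrate step and fluorescence reading.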
For `CC(C)(C)NC(=O)[C@H]1CC[C@H]2[C@@H]3CC[C@H]4NC(=O)C=C[C@]4(C)[C@H]3CC[C@]12C`, the Potency result is “inactive”.
On to `O=c1oc(=O)c2cc3c(=O)oc(=O)c3cc12`, for which the Potency entry is “inactive”.
On to `CN1C(C(=O)Nc2ccccn2)=C(O)c2ccccc2S1(=O)=O`, for which the “ratio activity, negative = inhibition” value was -9.66% [at 80.4 µM] (inactive).
As for `OCCO`, the “ratio activity, negative = inhibition” value was 15.7% [at 80.4 µM] (inactive).
In the case of `CC(CCC(=O)O)(c1ccc(O)cc1)c1ccc(O)cc1`, the “ratio activity, negative = inhibition” value is 2.5% (inactive).
As for `COc1ccc(OC)c(C(O)CNC(=O)CN)c1` (stereo not given), the “ratio activity, negative = inhibition” value was 20.3% (inactive).
On the same count and under the same terms, as for `CCCc1c(OCCCCc2nn[nH]n2)ccc(C(C)=O)c1O`, the figure is 4.99% (inactive).
For `O=[N+]([O-])c1ccc2c(c1)Cc1ccccc1-2`, the Potency entry is “inactive”.
Same read-out and setting: next, `CC1=CCC(C(C)(C)O)CC1` (stereo not given): “inactive”; `CC(C)Oc1ccc2c(=O)c(-c3ccccc3)coc2c1`: “inactive”.
`O=C1c2cccc(O)c2C(=O)c2c(O)cccc21`: the “ratio activity, negative = inhibition” value is -7.48% (inactive).
Regarding `Cc1c(OCC(F)(F)F)ccnc1CS(=O)c1nc2ccccc2[nH]1` (stereo not given), the Potency result was “inactive”.
The same measure, in the same setting: as for `C[Si](C)(C)O[Si](C)(C)C`, the entry is “inactive”.
Consider `CC(=O)O[C@]1(C(C)=O)CC[C@H]2[C@@H]3C=C(Cl)C4=CC(=O)[C@@H]5C[C@@H]5[C@]4(C)[C@H]3CC[C@@]21C`, for which the “ratio activity, negative = inhibition” value is -13.8% (inactive).
In the case of `c1cc(-c2ccncc2)ccn1`, the Potency entry is “inactive”.
Turning to `CCCC(=O)O`, the Potency entry is “inactive”.
As to `c1ccc2cc(Nc3ccc(Nc4ccc5ccccc5c4)cc3)ccc2c1`, the Potency entry was “inactive”.
On the same count and under the same terms, next, `CCCCC(CC)COC(=O)c1ccc(N(C)C)cc1` (stereo not given): “inactive”; `CC(=O)c1ccccn1`: “inactive”; `CCCCCCCCCCCO`: “inactive”.
On to `CC(C)OC=O`, for which the “ratio activity, negative = inhibition” value was -5.85% (inactive).
As to `COc1ccccc1/C=C/C=O`, the “ratio activity, negative = inhibition” value was 1.89% [at 80.4 µM] (inactive).
On the same count and under the same terms, as for `O=C(O)c1ccccc1Nc1cccc(C(F)(F)F)c1`, the figure is 0.318% (inactive).
In the case of `O=CCCCC=O`, the Potency entry is “inactive”.
On the same count and under the same terms, as for `CCOCCOCCO`, the entry is “inactive”.
Consider `Nc1ccccc1N`, for which the “ratio activity, negative = inhibition” value was 9.25% [at 80.4 µM] (inactive).
Take `COc1ccc(C(=O)CC(=O)c2ccc(C(C)(C)C)cc2)cc1`: the Potency entry is “inactive”.
Same read-out and setting: next, `Cc1ncc[nH]1`: “inactive”.
On to `Brc1cc(Oc2cc(Br)c(Br)c(Br)c2Br)c(Br)c(Br)c1Br`, for which the “ratio activity, negative = inhibition” value is 1.72% (inactive).

The record behind these values is PubChem BioAssay (Tox21).
